ChEMBL document CHEMBL3988442, “University of Dundee, Small-Polar-MMV Screening Library” (2021)
The campaign covered roughly 48,000 compounds. About 13,000 (27%) showed an effect of 50% or more. The list shows a part of the results.

Tested on: Wolbachia pipientis
Assay: Anti-Wolbachia Cell-Based Screen
Type: functional
Design: scale not given: in the data most compounds retested in dose-response had high values
Conditions: 5 µM

SMILES	Percent Effect [%]
CN(Cc1ccco1)C(=O)NCc1nnc2n1CCC2	1.808
CC(NC(=O)Cn1cccn1)c1ccc2c(c1)OCCCO2 (stereo not given)	-3.831
CCOc1cccc(C(=O)N2C[C@H]3CC[C@@H]2CN(C(=O)C2CCC2)C3)c1	-8.209
Cn1cccc1C(=O)N[C@@H]1CN(CC2CC2)[C@@H]2COC[C@@H]21.O=C(O)C(F)(F)F	-18.52
CCn1ncc(S(=O)(=O)N[C@@H]2CC[C@@H](n3ccnc3C)[C@@H]2O)c1C	115.7
Cc1cc(Nc2cnccn2)cc(C2CCCN2)n1 (stereo not given)	103.5
CN(Cc1ccncc1)C(=O)Nc1cnn(CC2CCCO2)c1 (stereo not given)	-18.51
OCCOc1ccccc1CN1CCCC(O)(CO)C1 (stereo not given)	16.2
Cc1ccc([C@@H]2CN(S(=O)(=O)N3CCC(C)CC3)C[C@H]2N(C)C)cc1	5.444
CC(CC(=O)Nc1ccc(C(=O)N(C)C)c(Cl)c1)n1cccc1 (stereo not given)	-5.842
O=C(NCC1(O)COCCN(Cc2ccc(O)cc2)C1)c1cnccn1 (stereo not given)	136.8
Cc1ccc2nc(CN3CCC(O)(Cn4ccnc4)CC3)cc(O)c2c1	-4.196
CCOCCN1CCN(Cc2coc(-c3cccc(F)c3)n2)CC1	74.94
O=C(CC1CC1)NCc1cn2c(n1)CN(Cc1cccnc1)CC2.O=C(O)C(F)(F)F.O=C(O)C(F)(F)F	-16.83
CN(Cc1ccc(F)cc1)CC1(O)CCN(C(=O)c2cccs2)C1 (stereo not given)	131.3
CCC(CC)(CNC(=O)OC(C)(C)C)NC(=O)C1CCOCC1	5.998
O=C(NCCNc1ccc(C(F)(F)F)cn1)c1cncc(Br)c1	0.7864
CC(C)(C(=O)NCc1ccc(C#N)cc1)n1cc(Br)cn1	9.719
CN(Cc1cc(C2CC2)on1)C(=O)C(c1cccnc1)N1CCCC1 (stereo not given)	-7.414
CCCc1nc(C(=O)N2CCN(S(=O)(=O)CC)CC2)cs1	13.9
Cc1cc(N2CCN(Cc3ccc(C)o3)CC2)cc(C)n1	4.051
COCc1noc(C2(c3ccc(F)cc3)CC2)n1	1.348
CO[C@H]1CCN(Cc2ccoc2)C[C@@H]1Cc1ccccc1.O=C(O)C(F)(F)F	68.19
COc1cccc(OCC(=O)N(C)c2cccnc2N(C)C)c1	85.27
CC(C)c1cc(CN(C)C(=O)C(C)N2CCc3ccccc3C2)no1 (stereo not given)	103.9
CC(=O)N1Cc2cnc(C(C)(C)C)nc2C1	-14.29
O=C(NCc1cccs1)C1CNCC12CCOCC2.O=C(O)C(F)(F)F (stereo not given)	1.102
CNS(=O)(=O)c1ccc(C(=O)N2CCCC2c2ccccc2C)o1 (stereo not given)	116.1
Cc1nnc2n1CCN(CC(=O)NC(C)c1ccc3ccccc3c1)C2 (stereo not given)	-2.487
Cn1c(CN2CCOCC2)nnc1C1CCCN(C(=O)CCC2CC2)C1 (stereo not given)	24.17
